Experimental data taken from PubChem BioAssay AID743449 (Broad Institute, 2014).
Among all 9,900 compounds or so, about 90 (0.9%) were called active. About 2% were inconclusive and are not listed.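 How the source made its calls: active means mean normalized replicate activity at least 50 and at least half of replicates each reaching 50; inconclusive means only one of the two criteria met; inactive means neither criterion met.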 Many of the other results were omitted from the sample, so actives are more common in it than they were.

test: YAP1 pathway inhibitors via CTGF transcript, primary screen, DLD1 colon cancer cells, RT-qPCR, single point (AID 743449); details: DLD1 CTGF mRNA qPCR, 24 h; at 12.5 µM; active compounds read high;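 further: 0% = neutral control wells and 100% = dasatinib control wells; higher means stronger suppression of CTGF expression like dasatinib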

Compound	inhibition
CC(C)N(C[C@H]1N[C@H](CO)[C@H]1c1ccccc1)S(=O)(=O)c1ccccc1	-1.38% (inactive)
N#C[C@H]1[C@@H](c2ccccc2)[C@H](CO)N1C(=O)c1cc(Cl)cc(Cl)c1	26.8% (inactive)
O=C(Nc1ccc(C(F)(F)F)cc1)Nc1ccc2c(c1)[C@H]1C[C@H](CC(=O)N3CCc4ccccc4C3)O[C@@H](CO)[C@H]1O2	57.2% (active)
C/C=C/c1ccc([C@@H]2[C@@H](CO)N(CC3CCCC3)C23CN(S(=O)(=O)CC)C3)cc1	-26.7% (inactive)
C[C@H](O)C#Cc1ccc([C@H]2[C@@H](CO)N3CCCCN(C(=O)c4ccc5c(c4)OCO5)C[C@@H]23)cc1	53.3% (active)
CCS(=O)(=O)Nc1ccc2c(c1)C(=O)N(C)[C@@H]1CC[C@H](CC(=O)N3CCN(C)CC3)O[C@H]1CO2	0.381% (inactive)
COCC#Cc1ccc([C@H]2[C@@H](CO)N3CCCCN(Cc4cccnc4)C[C@H]23)cc1	-7.41% (inactive)
C[C@H]1CN([C@@H](C)CO)C(=O)c2cccc(NC(=O)c3ccc(-c4nccs4)cc3)c2O[C@H]1CN(C)C(=O)Nc1ccc(C(F)(F)F)cc1	11.6% (inactive)
CO[C@H](CN(C)S(=O)(=O)c1ccc(C)cc1)[C@@H](C)CN([C@H](C)CO)S(=O)(=O)c1cccc(Cl)c1	32.6% (inactive)
COCCNC(=O)C[C@@H]1C[C@H]2c3cc(NC(=O)CN(C)C)ccc3O[C@H]2[C@H](CO)O1	0.098% (inactive)
CCCC(=O)N1CCC2(CC1)CN[C@H](CO)c1[nH]c3cc(OC)ccc3c12	2.25% (inactive)
CC(=O)N1CCCCN2[C@@H](CO)[C@@H](c3ccc(-c4ccccc4)cc3)[C@@H]2C1	-12.5% (inactive)
C[C@H](CO)N1C[C@H](C)[C@@H](CN(C)Cc2ccc(Oc3ccccc3)cc2)OCc2ccccc2-c2ccccc2C1=O	-10.6% (inactive)
O=C(NCc1cccc(F)c1)[C@H]1[C@H](CO)[C@H]2Cn3c(ccc(-c4ccncc4)c3=O)[C@@H]1N2CC1CC1	-29.8% (inactive)
O=S(=O)(c1ccccc1)N1CCCCN2[C@H](CO)[C@H](c3ccc(C#CC4CCCC4)cc3)[C@H]2C1	-84.2% (inactive)
C[C@@H]1CN([C@H](C)CO)C(=O)CCCn2nncc2CO[C@H]1CN(C)Cc1ccc(C(=O)Nc2ccccc2N)cc1	-132% (inactive)
CN1C(=O)c2cc(NC(=O)Nc3ccccc3Cl)ccc2OC[C@@H]2O[C@@H](CC(=O)O)CC[C@H]21	-2.71% (inactive)
COc1cccc(NC(=O)N2C[C@H](O)COC[C@H]3O[C@H](CC(=O)N(C)C)CC[C@@H]32)c1	-3.69% (inactive)
C[C@@H]1CN([C@H](C)CO)C(=O)c2cccc(NC(=O)c3nc4ccccc4s3)c2O[C@@H]1CN(C)C(=O)Nc1ccc2c(c1)OCO2	6.24% (inactive)
CO[C@@H]1CN(C)C(=O)c2cc(NC(=O)Nc3cccc(Cl)c3)ccc2OC[C@@H](C)N(C(=O)Nc2c(C)noc2C)C[C@H]1C	19.6% (inactive)
C[C@H](CO)N1C[C@H](C)[C@H](CN(C)Cc2ccc3c(c2)OCCN3C)OCc2ccccc2-c2ccccc2C1=O	-137% (inactive)
COc1ccc2c3c([nH]c2c1)[C@H](CO)N(C(=O)c1ccccn1)CC31CCN(S(C)(=O)=O)CC1	-21.9% (inactive)
CN1C(=O)c2cc(NC(=O)Cc3cccs3)ccc2OC[C@H]2O[C@@H](CC(=O)NCCc3ccncc3)CC[C@@H]21	-83.9% (inactive)
C[C@H]1CN([C@@H](C)CO)C(=O)c2cc(C#Cc3ccccc3)cnc2O[C@H]1CN(C)C(=O)c1ccccc1	65.3% (active)
CCN1[C@@H]2c3ccc(C4=CCCC4)c(=O)n3C[C@@H]2[C@@H](CO)[C@@H]1C(=O)NC1Cc2ccccc2C1	-18.3% (inactive)

Compound	inhibition
C[C@H]1CN([C@@H](C)CO)C(=O)c2ccccc2-c2ccccc2CO[C@H]1CN(C)Cc1ccc(Oc2ccccc2)cc1	47.8% (inactive)
CCC(=O)N1C[C@H](C)[C@@H](OC)CN(C)C(=O)c2cc(NC(=O)Nc3ccc(Cl)cc3)ccc2OC[C@@H]1C	59.6% (active)
O=C(Nc1ccc2c(c1)[C@@H]1C[C@@H](CC(=O)N3CCc4ccccc4C3)O[C@H](CO)[C@@H]1O2)c1ccc2c(c1)OCO2	21.2% (inactive)
CCS(=O)(=O)N1CC(=O)N2[C@H](CO)[C@@H](c3ccc(C4=CCCCC4)cc3)[C@@H]2C1	0.977% (inactive)
C[C@H]1CN([C@@H](C)CO)C(=O)c2cc(-c3ccncc3)cnc2O[C@@H]1CN(C)C(=O)CN1CCOCC1	4.89% (inactive)
C[C@@H]1CC=CC[C@@H](c2cccc(Cl)c2)NC(=O)[C@@H](Cc2ccccc2)N(C)C(=O)c2ccccc2O1 (mixture of isomers)	67.5% (active)
CS(=O)(=O)N1[C@H](CO)[C@@H](c2ccc(-c3ccccc3F)cc2)[C@@H]1C#N	16.4% (inactive)
COCC(=O)Nc1ccc2c(c1)[C@H]1C[C@@H](CC(=O)N3CCOCC3)O[C@H](CO)[C@H]1O2	-2.81% (inactive)
Cc1ccc(S(=O)(=O)N2CC[C@@H]3[C@@H](CO)Nc4ccc(-c5cccc(C(=O)N(C)C)c5)cc4[C@@H]32)cc1	4.93% (inactive)
CN1CCN(C(=O)C[C@H]2CC[C@@H]3[C@@H](COc4ccc(NC(=O)C5CCOCC5)cc4C(=O)N3C)O2)CC1	27.7% (inactive)
CCCNC(=O)N1[C@H](C#N)[C@@H](c2ccc(C#Cc3cccc(F)c3)cc2)[C@@H]1CO	69.7% (active)
COc1ccc(CN(C)C[C@@H]2Oc3ccc(NC(=O)Nc4ccc5c(c4)OCO5)cc3CC(=O)N([C@@H](C)CO)C[C@H]2C)cc1	13.9% (inactive)
O=C(Nc1ccc(C(F)(F)F)cc1)Nc1ccc2c(c1)[C@@H]1C[C@H](CC(=O)N3CCc4ccccc4C3)O[C@@H](CO)[C@@H]1O2	-25% (inactive)
O=C(Nc1ccc2c(c1)[C@H]1C[C@H](CC(=O)N3CCc4ccccc4C3)O[C@H](CO)[C@H]1O2)c1ccc2c(c1)OCO2	17% (inactive)
CC(C)[C@H]1CC=CC[C@@H](C)Oc2ccccc2C(=O)N(C)[C@H](C(C)C)C(=O)N1 (mixture of isomers)	34.9% (inactive)
CO[C@H](CN(C)S(=O)(=O)c1ccc(C)cc1)[C@H](C)CN([C@@H](C)CO)S(=O)(=O)c1cccc(Cl)c1	1.44% (inactive)
COc1ccc(NC(=O)N[C@H]2CC[C@H](CCNC(=O)CN3CCOCC3)O[C@H]2CO)cc1	-23.1% (inactive)
O=C(Nc1ccc2c(c1)[C@H]1C[C@@H](CC(=O)N3CCc4ccccc4C3)O[C@H](CO)[C@H]1O2)c1ccc2c(c1)OCO2	56.2% (active)
COCC(=O)N1[C@H](CO)[C@H](c2ccc(C#CC(C)C)cc2)[C@@H]1CNC(C)=O	26.8% (inactive)
COc1ccccc1C#Cc1ccc([C@H]2[C@H](CO)N3CCCCN(C(=O)C4CCC4)C[C@@H]23)cc1	68.7% (active)
COc1ccc2c3c(n(C)c2c1)[C@@H](CO)N(C(C)=O)CC31CN(S(=O)(=O)c2ccccc2)C1	1.07% (inactive)
CC(=O)N1CC2(C1)[C@H](c1ccccc1)[C@H](CO)N2C(=O)c1cnccn1	-10.2% (inactive)
COc1ccc(-c2ccc([C@H]3[C@H](CO)N4C(=O)CN(C(=O)C5CC5)C[C@@H]34)cc2)cc1	4.63% (inactive)
COc1ccc2c3c(n(C)c2c1)[C@@H](CO)N(Cc1ccncc1)CC31CN(C(=O)Nc2cccc(F)c2)C1	52.9% (active)
COc1cccc(NC(=O)N[C@H]2CC[C@@H](CC(=O)N3CCN(C)CC3)O[C@@H]2CO)c1	-6.95% (inactive)

Compound	inhibition
O=C(C[C@@H]1C=C[C@@H](NC(=O)c2ccncc2)[C@H](CO)O1)NCC1CC1	15.8% (inactive)
Cc1ccc(S(=O)(=O)N[C@H]2C=C[C@H](CC(=O)NCc3ccc(Cl)c(Cl)c3)O[C@@H]2CO)cc1	-5.24% (inactive)
O=S(=O)(Cc1ccccc1)N1CC2(C1)[C@H](c1ccccc1)[C@H](CO)N2CC1CCCC1	63.5% (active)
Cc1ccc(S(=O)(=O)N[C@@H]2C=C[C@@H](CC(=O)NCc3ccc(Cl)c(Cl)c3)O[C@H]2CO)cc1	31% (inactive)
COc1cccc(C#Cc2ccc3c(c2)O[C@@H](CN(C)C(=O)CN2CCOCC2)[C@@H](C)CN([C@H](C)CO)S3(=O)=O)c1	8.35% (inactive)
O=C(C[C@@H]1C=C[C@H](NC(=O)c2cnccn2)[C@H](CO)O1)NCc1ccccc1F	7.69% (inactive)
C[C@@H]1CN([C@H](C)CO)S(=O)(=O)c2ccc(C#Cc3cccc(F)c3)cc2O[C@@H]1CN(C)S(=O)(=O)c1cn(C)cn1	72.6% (active)
C[C@H]1CC=CC[C@H](c2ccc(F)cc2)NC(=O)[C@H](Cc2ccccc2)N(C)C(=O)c2ccccc2O1 (mixture of isomers)	-3.91% (inactive)
C[C@@H]1CN([C@@H](C)CO)C(=O)CCCn2nncc2CO[C@@H]1CN(C)C(=O)c1cc(-c2ccccc2)on1	55.9% (active)
C[C@@H](NC(=O)C[C@@H]1CC[C@H]2[C@@H](COc3ccc(NC(=O)C4CCOCC4)cc3C(=O)N2C)O1)c1ccccc1	-5.56% (inactive)
O=C(C[C@H]1CC[C@H]2[C@@H](COC[C@@H](O)CN2C(=O)Nc2ccccc2)O1)NCc1ccccc1F	8.8% (inactive)
CCCC(=O)Nc1ccc2c(c1)C(=O)N(C)C[C@H](OC)[C@@H](C)CN(C(=O)c1ccccn1)[C@@H](C)CO2	25.7% (inactive)
CS(=O)(=O)N1[C@@H](C#N)[C@H](c2ccc(C#Cc3cccc(F)c3)cc2)[C@@H]1CO	-161% (inactive)
C[C@H](O)C#Cc1ccc([C@@H]2[C@@H](CO)N3CCCCN(C(=O)c4ccc5c(c4)OCO5)C[C@H]23)cc1	-21.5% (inactive)
COc1ccc(S(=O)(=O)N(C)C[C@@H]2Oc3c(NC(=O)c4nc5ccccc5s4)cccc3C(=O)N([C@@H](C)CO)C[C@@H]2C)cc1	34.9% (inactive)
COc1ccc(S(=O)(=O)Nc2ccc3c(c2)C(=O)N([C@H](C)CO)C[C@H](C)[C@@H](CN(C)S(=O)(=O)c2ccc(Cl)cc2)OCCCC[C@H](C)O3)cc1	-8.83% (inactive)
COc1ccccc1NC(=O)N[C@H]1CC[C@H](CCNS(=O)(=O)c2ccc(Cl)cc2)O[C@@H]1CO	8.99% (inactive)
CN1CCN(C(=O)C[C@@H]2CC[C@H]3[C@@H](COc4ccc(NC(=O)C5CCOCC5)cc4C(=O)N3C)O2)CC1	51.1% (active)
O=C(Nc1ccc(F)cc1)N1CC(=O)N2[C@H](C1)[C@@H](c1ccc(-c3cccc(F)c3)cc1)[C@@H]2CO	-72.3% (inactive)
C[C@@H]1CN([C@H](C)CO)C(=O)Cc2cc(NC(=O)C3CCCCC3)ccc2O[C@H]1CN(C)Cc1ccc(Cl)c(Cl)c1	-7.16% (inactive)
COc1ccc([C@@H]2C/C=C\C[C@@H](c3ccc4c(c3)OCO4)NC(=O)[C@H](c3ccccc3)CC(=O)N2)c(OC)c1	31% (inactive)
CN1C(=O)c2cc(NS(=O)(=O)c3ccccc3F)ccc2OC[C@H]2O[C@H](CC(=O)NC3Cc4ccccc4C3)CC[C@H]21	-1.53% (inactive)
C[C@@H]1CN([C@@H](C)CO)C(=O)c2cccc(NS(=O)(=O)c3ccc(F)cc3)c2O[C@@H]1CN(C)Cc1ccc(Cl)c(Cl)c1	-11.4% (inactive)
C[C@H](CO)N1C[C@H](C)[C@H](CN(C)C(=O)Nc2ccc(C(F)(F)F)cc2)Oc2c(NC(=O)c3ccc(-c4nccs4)cc3)cccc2C1=O	-20.1% (inactive)
